Several values for one entry are separate records, joined by “and”; a condition that tells them apart may be missing. Identical values can stand only once. Results filed as inconclusive are left out. Activity calls are given as the source filed them. Unless noted, calls follow the shape of the dose curve; as a rule, active = well fitted cell-killing curve with a large enough effect; inconclusive = small, poorly fitted or top-dose-only effect; inactive = flat fitted curve, though single readings scatter.
What was measured:
[1] = Cell Viability - LYMP2-023 (AID 975);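 also: cellular ATP measured by luciferase luminescence as viability proxy; series mostly up to about 92 µM; plate controls were DMSO only for no effect and 92 µM tetraoctylammonium bromide control for full effect; nearly all actives have a fitted effect of over 55% in size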
How it was run: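 2500 cells/well, 5 hr 37 C; cpd 24 hr 37 C; CellTiter-Glo, 30 min RT; luminescence. qHTS conc-response, Hill fit -> AC50. Pos ctrl tetraoctylammonium bromide.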

[2] = Cell Viability - LYMP2-025 (AID 976);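 also: series mostly up to about 92 µM; plate controls were DMSO only for no effect and tetraoctylammonium bromide control for full effect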
How it was run: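 Seed 2500 LYMP2-025 cells/well; 5 hr at 37 C; add compound; 24 hr at 37 C; add CellTiter-Glo; 30 min RT; read luminescence. AC50 from Hill-modelled concentration-response.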

[3] = Cell Viability - LYMP2-002 (AID 977);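 also: series mostly up to about 92 µM; plate controls were DMSO only for no effect and 92 µM tetraoctylammonium bromide for full effect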
How it was run: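 Luminescent ATP readout (CellTiter-Glo, 30 min room temperature) after 24 h compound exposure at 37 C of a human lymphoblastoid line, 2500 cells/well. AC50 values derived by standard Hill fitting of qHTS concentration-response data.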

[4] = Cell Viability - LYMP2-006 (AID 978); also: series mostly up to about 92 µM; % is scaled to controls: 0 for no effect and ±100 for the full control effect; nearly all actives have a fitted effect of over 60% in size
How it was run: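 Concentration-dependent loss of intracellular ATP in a human lymphoblastoid line after 24 hr treatment at 37 C was measured by CellTiter-Glo luminescence, with AC50 values obtained from standard Hill-equation modelling.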

[5] = Cell Viability - LYMP2-007 (AID 979);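 also: cells exposed to compound for 24 h before reading; 0% = DMSO only and the negative end = 92 µM tetraoctylammonium bromide; nearly all actives have a fitted effect of over 60% in size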
How it was run: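 Luminescent ATP signal (CellTiter-Glo) serves as the viability read-out after 24 hr compound treatment of lymphoblastoid cells in complete medium at 37 C. Concentration-response data were fitted to the Hill equation to give AC50 values.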

[6] = Cell Viability - LYMP2-008 (AID 980); also: % is scaled to controls: 0 for no effect and ±100 for the full control effect; nearly all actives have a fitted effect of over 60% in size
How it was run: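 qHTS, human lymphoblastoid line, 2500 cells/well; 5 hr preincubation, 24 hr compound, 37 C. CellTiter-Glo ATP luminescence. AC50 via Hill equation. Tetraoctylammonium bromide positive control.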

[7] = Cell Viability - LYMP2-010 (AID 981); also: % is scaled to controls: 0 for no effect and ±100 for the full control effect; nearly all actives have a fitted effect of over 55% in size
How it was run: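 Luminescent ATP signal (CellTiter-Glo) served as the viability read-out. Cells of the human lymphoblastoid line were treated with compound over a concentration range for 24 hours at 37 C, and AC50 values came from Hill-equation modeling.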

[8] = Cell Viability - LYMP2-012 (AID 982);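 also: cellular ATP by luciferase luminescence where a drop means cytotoxicity; cells exposed to compound for one day before reading; 0% = DMSO only and full loss = 92 µM tetraoctylammonium bromide; nearly all actives have a fitted effect of over 55% in size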
[9] = Cell Viability - LYMP2-014 (AID 983);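 also: series mostly up to about 92 µM; plate controls were DMSO only for no effect and 92 µM tetraoctylammonium bromide for full effect; nearly all actives have a fitted effect of over 50% in size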
How it was run: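 Luminescent ATP signal (CellTiter-Glo, 30 min at room temperature) serves as the viability read-out after 24 hr compound exposure at 37 C. Cells were seeded at 2500 per well and settled 5 hr beforehand.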

[10] = Cell Viability - LYMP2-016 (AID 984); also: % is scaled to controls: 0 for no effect and ±100 for the full control effect; nearly all actives have a fitted effect of over 55% in size
How it was run: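 Acute toxicity in a Coriell human lymphoblastoid line is scored as loss of intracellular ATP over 24 h of treatment in complete medium. CellTiter-Glo signal is fitted across concentrations with the Hill equation to give AC50.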

[11] = Cell Viability - LYMP2-018 (AID 985);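 also: plate controls were DMSO only for no effect and tetraoctylammonium bromide at 92 µM for full effect; nearly all actives have a fitted effect of over 50% in size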
How it was run: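 Luminescent ATP signal (CellTiter-Glo, read after 30 min at room temperature) reports viable cells after 24 hr compound treatment at 37 C. Concentration-response data were fitted to the standard Hill equation for AC50.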

[12] = Cell Viability - LYMP2-022 (AID 987)
How it was run: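 qHTS: human lymphoblastoid cells 2500/well; 5 hr 37 C; cpd added; 24 hr 37 C; CellTiter-Glo, 30 min RT; luminescence. AC50 via Hill fit; tetraoctylammonium bromide positive ctrl.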

[13] = Cell Viability - LYMP2-024 (AID 988);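 also: plate controls were DMSO only for no effect and 92 µM tetraoctylammonium bromide for full effect; nearly all actives have a fitted effect of over 60% in size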
How it was run: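 Steps: seed 2500 cells/well, 5 hr 37 C; add compound, 24 hr 37 C; add CellTiter-Glo, 30 min room temperature; read luminescence. AC50 derived by Hill modelling of concentration-dependent ATP loss.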

[14] = Cell Viability - LYMP2-026 (AID 989); also: % is scaled to controls: 0 for no effect and ±100 for the full control effect; nearly all actives have a fitted effect of over 50% in size
How it was run: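 Luminescent ATP signal (CellTiter-Glo, 30 min room temperature) measures viable lymphoblastoid cells after 24 hr compound treatment at 37 C. Decreased ATP reflects acute toxicity; AC50 values come from Hill-equation modeling.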

[15] = Cell Viability - LYMP1-002 - Assay at 24 hr (AID 993); also: % is scaled to controls: 0 for no effect and ±100 for the full control effect
How it was run: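 Cells plated 2500/well, 5 hr 37 C; compounds added, 24 hr 37 C; CellTiter-Glo added, 30 min RT; luminescence read. Tetraoctylammonium bromide positive control. Hill-equation AC50.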

[16] = Cell Viability - LYMP1-002 - Assay at 40 hr (AID 994)
How it was run: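 Luminescent ATP signal served as the viability readout, with decreases taken as toxicity. Cells were treated with compounds across a concentration range for 40 hours at 37 C, and AC50 values came from standard Hill modeling.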

[17] = qHTS Assay for Identification of Small Molecule Inducers of Hypoxia Response (AID 2120; active = well fitted curve in the direction sought with a large enough effect in the signal ratio, with a control signal flat, not every such curve was filed as active; the % refers to the signal ratio; also: 0% is about no effect)
How it was run: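 ME-180 HRE-bla cells plated in Opti-MEM/0.5% dialyzed FBS, rested 4-5 h, then dosed with compound titrations by pin tool. After 17 h at 37 degrees C, CCF4 dye loaded 2.5 h at RT; 460/530 nm ratio gave %Activity and AC50.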

[18] = target: Glucocorticoid receptor (Homo sapiens) (UniProt P04150); assay: qHTS assay for small molecule agonists of glucocorticoid receptor signaling (AID 588532; active = well fitted curve in the direction sought with a large enough effect in the signal ratio, with a control signal flat; the % refers to the signal ratio;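 also: 100% = dexamethasone at 0.1 µM and 0% = DMSO only wells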); details: HeLa MMTV-bla, beta-lactamase ratio, agonist, 18 h; stronger effect = higher value; percent of dexamethasone control, DMSO zero
Sequence of Glucocorticoid receptor (Homo sapiens) (P04150 whole entry, looked up): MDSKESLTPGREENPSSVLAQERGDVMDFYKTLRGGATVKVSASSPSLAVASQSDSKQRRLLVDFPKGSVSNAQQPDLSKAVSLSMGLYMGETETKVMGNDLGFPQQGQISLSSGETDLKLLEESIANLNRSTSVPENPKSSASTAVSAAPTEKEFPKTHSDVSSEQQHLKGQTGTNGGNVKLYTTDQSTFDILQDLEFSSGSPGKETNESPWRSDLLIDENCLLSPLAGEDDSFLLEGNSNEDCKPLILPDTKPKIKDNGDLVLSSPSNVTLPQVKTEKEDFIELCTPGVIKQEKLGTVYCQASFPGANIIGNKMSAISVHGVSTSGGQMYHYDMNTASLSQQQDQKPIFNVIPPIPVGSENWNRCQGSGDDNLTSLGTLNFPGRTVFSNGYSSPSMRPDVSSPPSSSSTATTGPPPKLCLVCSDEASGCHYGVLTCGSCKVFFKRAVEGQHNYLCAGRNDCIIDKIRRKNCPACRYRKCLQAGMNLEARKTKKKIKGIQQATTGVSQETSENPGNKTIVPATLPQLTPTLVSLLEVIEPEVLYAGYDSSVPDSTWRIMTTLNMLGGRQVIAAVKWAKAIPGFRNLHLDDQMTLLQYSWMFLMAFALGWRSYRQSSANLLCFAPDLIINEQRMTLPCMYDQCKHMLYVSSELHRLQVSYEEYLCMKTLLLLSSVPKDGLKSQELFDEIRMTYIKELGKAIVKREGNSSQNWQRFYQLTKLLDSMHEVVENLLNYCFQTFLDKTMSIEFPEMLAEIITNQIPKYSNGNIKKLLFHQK
How it was run: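 MMTV-bla HeLa, beta-lactamase reporter; medium with 1% charcoal/dextran-stripped FBS; cpds up to 92 uM, 18 h, 37 C; CCF4 readout 460/530 nm; Hill fit → EC50, efficacy vs 0.1 uM dexamethasone = 100%.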

[19] = target: Glucocorticoid receptor (Homo sapiens) (UniProt P04150); assay: qHTS assay for small molecule antagonists of glucocorticoid receptor signaling (AID 588533; active = well fitted inhibition curve with a large enough effect in the signal ratio, with a control signal flat, not every such curve was filed as active; the % refers to the signal ratio;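 also: cells stimulated with 2 nM dexamethasone as agonist; % is scaled to controls: 0 for no effect and ±100 for the full control effect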)
How it was run: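 Antagonist-mode qHTS: compound titrations added to GRE-bla HeLa cells, then dexamethasone 2 nM final; 18 h, 37 C. CCF4 FRET fluorescence normalized to dexamethasone and DMSO; IC50 from Hill fit.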

[20] = target: Peroxisome proliferator-activated receptor delta (Homo sapiens) (UniProt Q03181); assay: qHTS assay for small molecule agonists of peroxisome proliferator-activated receptor delta signaling (AID 588534; calls by dose curve;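 also: 0% = DMSO basal wells and 100% = positive control agonist at 10 µM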)
Sequence of Peroxisome proliferator-activated receptor delta (Homo sapiens) (Q03181 whole entry, looked up): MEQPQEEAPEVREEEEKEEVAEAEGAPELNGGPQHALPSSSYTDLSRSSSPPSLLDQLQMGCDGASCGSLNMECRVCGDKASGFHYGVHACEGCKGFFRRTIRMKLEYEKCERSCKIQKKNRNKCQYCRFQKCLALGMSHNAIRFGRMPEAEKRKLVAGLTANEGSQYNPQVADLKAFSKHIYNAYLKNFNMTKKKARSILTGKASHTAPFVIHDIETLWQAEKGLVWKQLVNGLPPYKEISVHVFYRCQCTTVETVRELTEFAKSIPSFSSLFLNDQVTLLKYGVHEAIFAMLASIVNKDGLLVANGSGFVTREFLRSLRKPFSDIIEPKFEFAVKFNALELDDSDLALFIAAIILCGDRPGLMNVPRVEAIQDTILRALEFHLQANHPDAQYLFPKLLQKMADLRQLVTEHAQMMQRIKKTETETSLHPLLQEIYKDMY
How it was run: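 Fluorescence from CCF4 substrate cleavage by beta-lactamase reporter, read 2 hrs at RT, measured agonist activity. Compounds were tested with 18 hrs exposure at 37 C. Concentration-response data fitted to Hill equation.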

[21] = qHTS assay for small molecule antagonists of peroxisome proliferator-activated receptor delta signaling (AID 588535; active = well fitted inhibition curve with a large enough effect in the signal ratio, with a control signal flat, not every such curve was filed as active; the % refers to the signal ratio;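 as to max response: cells co-treated with a PPAR-delta agonist as stimulator during compound exposure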); details: HEK293T PPARd-UAS-bla, beta-lactamase FRET ratio, 18 h; 460 nm channel
How it was run: (§1)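 Reporter: UAS-bla under PPAR-delta response element, HEK293T host. Medium: 2% charcoal/dextran FBS. Dosing: titration, 18 hrs, 37 C. Detection: CCF4, 2 hrs RT, 405 ex/460 and 530 em.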

[22] = target: Peroxisome proliferator-activated receptor delta (Homo sapiens) (UniProt Q03181); assay: as above
How it was run: as §1

[23] = target: Peroxisome proliferator-activated receptor gamma (Homo sapiens) (UniProt P37231); assay: qHTS assay for small molecule agonists of peroxisome proliferator-activated receptor gamma signaling (AID 588536; active = well fitted curve in the direction sought with a large enough effect in the signal ratio, with a control signal flat, not every such curve was filed as active; the % refers to the signal ratio;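 also: 0% = DMSO basal wells and 100% = rosiglitazone at 2 µM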)
Sequence of Peroxisome proliferator-activated receptor gamma (Homo sapiens) (P37231 whole entry, looked up): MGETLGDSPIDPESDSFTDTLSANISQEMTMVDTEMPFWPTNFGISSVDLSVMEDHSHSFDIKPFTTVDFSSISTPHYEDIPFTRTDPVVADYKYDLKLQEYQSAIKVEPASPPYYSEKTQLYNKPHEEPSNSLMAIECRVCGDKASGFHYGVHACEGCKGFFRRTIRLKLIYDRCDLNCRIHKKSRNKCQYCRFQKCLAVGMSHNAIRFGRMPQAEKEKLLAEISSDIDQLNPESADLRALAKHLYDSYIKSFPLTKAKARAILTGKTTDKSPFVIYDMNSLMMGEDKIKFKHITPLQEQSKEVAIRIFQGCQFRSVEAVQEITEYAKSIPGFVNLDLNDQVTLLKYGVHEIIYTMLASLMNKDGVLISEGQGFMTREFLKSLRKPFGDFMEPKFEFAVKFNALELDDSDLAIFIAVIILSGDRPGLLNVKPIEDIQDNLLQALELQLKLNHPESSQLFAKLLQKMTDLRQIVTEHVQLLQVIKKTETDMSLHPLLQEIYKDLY
How it was run: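 Ratiometric blue/green fluorescence (405 nm excitation; 460 and 530 nm emission) from CCF4-loaded HEK293 reporter cells serves as signal. Exposure to test compounds lasts 16 h at 37 C in medium containing 1% charcoal/dextran-treated serum.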

[24] = target: Vitamin D3 receptor (Homo sapiens) (UniProt P11473); assay: qHTS assay for small molecule antagonists of vitamin D receptor signaling (AID 588541; calls by dose curve;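 also: receptor activated by calcitriol during compound treatment; series mostly up to about 77 µM; % is scaled to controls: 0 for no effect and ±100 for the full control effect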)
Sequence of Vitamin D3 receptor (Homo sapiens) (P11473 whole entry, looked up): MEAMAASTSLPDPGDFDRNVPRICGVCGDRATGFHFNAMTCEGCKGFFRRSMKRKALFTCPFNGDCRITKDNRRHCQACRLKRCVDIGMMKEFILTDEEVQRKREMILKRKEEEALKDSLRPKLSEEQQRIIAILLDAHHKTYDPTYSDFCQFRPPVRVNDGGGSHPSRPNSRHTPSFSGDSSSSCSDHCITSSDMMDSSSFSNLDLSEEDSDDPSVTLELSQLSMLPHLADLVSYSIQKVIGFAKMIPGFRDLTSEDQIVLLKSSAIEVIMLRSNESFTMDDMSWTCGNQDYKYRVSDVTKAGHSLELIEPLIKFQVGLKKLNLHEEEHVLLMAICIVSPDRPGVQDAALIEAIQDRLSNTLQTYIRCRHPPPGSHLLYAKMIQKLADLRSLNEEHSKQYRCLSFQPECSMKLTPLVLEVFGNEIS
How it was run: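 VDR-UAS-bla HEK293T cells (2000/well, 2% charcoal-stripped FBS) were treated with titrated compounds plus 1-alpha,25-dihydroxyvitamin D3 (50 nM or 3 nM final) for 16 h at 37 C. CCF4 beta-lactamase fluorescence was read; Hill fits gave IC50.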

Clc1cc(Cl)c(-c2cc(Cl)c(Cl)cc2Cl)cc1Cl
inactive: Potency [1] | Potency [2] | Potency [3] | Potency [4] | Potency [5] | Potency [6] | Potency [7] | Potency [8] | Potency [9] | Potency [10] | Potency [11] | Potency [12] | Potency [13] | Potency [14] | Potency [15] | Potency [16] | outcome [17] | activation [18] 0.333% and 5.15% | Potency [19] | outcome [20] | Potency [22] | outcome [23] | outcome [24]
34.2% and 61.4%: max response [21]

Reference: PubChem BioAssay (NCATS)
